According to PMC13541613, “GHT-SELEX demonstrates unexpectedly high intrinsic sequence specificity and complex DNA binding of many human transcription factors”:

Experiments:
Experiment in all cases: HT-SELEX; 20 mM HEPES pH 7, 140 mM KCl, 5 mM NaCl, 1 mM K2HPO4, 2 mM MgSO4, 100 uM EGTA, ZnSO4, 0.1% Tween20; room temperature, 1 h; high values mean tight binding
Conditions in all cases: protein: ivt; tags: eGFP (N-terminal); dsDNA, one strand shown
[1] = molecular target: ZNF721 full-length (Homo sapiens, UniProt Q8TF20-2 1-923)
ZNF721 full-length, sequence (Q8TF20 other isoform, or with tags, fused parts or gaps): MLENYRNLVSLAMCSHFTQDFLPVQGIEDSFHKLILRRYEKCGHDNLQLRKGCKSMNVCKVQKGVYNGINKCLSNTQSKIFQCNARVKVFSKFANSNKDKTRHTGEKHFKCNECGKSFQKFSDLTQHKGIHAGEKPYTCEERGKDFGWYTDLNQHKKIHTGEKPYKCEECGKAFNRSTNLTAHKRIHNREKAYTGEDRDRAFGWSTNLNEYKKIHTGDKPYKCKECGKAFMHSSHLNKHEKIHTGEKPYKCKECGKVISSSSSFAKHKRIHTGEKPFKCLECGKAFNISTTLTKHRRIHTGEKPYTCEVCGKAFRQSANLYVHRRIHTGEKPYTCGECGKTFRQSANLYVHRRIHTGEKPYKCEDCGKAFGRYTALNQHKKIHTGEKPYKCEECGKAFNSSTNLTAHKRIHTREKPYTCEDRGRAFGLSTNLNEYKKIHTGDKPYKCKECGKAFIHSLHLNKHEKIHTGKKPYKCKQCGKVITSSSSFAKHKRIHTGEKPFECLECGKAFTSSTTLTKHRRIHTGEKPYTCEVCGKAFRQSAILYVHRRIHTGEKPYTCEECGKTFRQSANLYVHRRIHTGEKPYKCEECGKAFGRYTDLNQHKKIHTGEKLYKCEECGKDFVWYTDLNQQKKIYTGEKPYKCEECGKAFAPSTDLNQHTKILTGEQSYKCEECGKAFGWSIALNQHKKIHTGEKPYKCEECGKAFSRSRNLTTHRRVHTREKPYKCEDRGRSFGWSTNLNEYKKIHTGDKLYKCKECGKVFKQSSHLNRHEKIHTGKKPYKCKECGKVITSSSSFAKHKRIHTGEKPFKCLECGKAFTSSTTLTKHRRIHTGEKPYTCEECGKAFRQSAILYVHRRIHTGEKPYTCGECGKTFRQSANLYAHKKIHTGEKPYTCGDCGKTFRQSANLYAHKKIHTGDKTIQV
How it was run: (§1)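 Full-length or DNA-binding-domain forms of a tagged transcription factor were produced in HEK293 lysate or cell-free extract and immobilised on beads. Incubation with a randomized 40-base DNA library ran for 1 h at room temperature in HEPES/KCl low-stringency buffer with Tween20, after which bound DNA was washed, heat-eluted, PCR-amplified over successive cycles and Illumina-sequenced. Binding strength is given as the relative k-mer count in selected reads, higher for tighter binding.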

[2] = molecular target: ZNF721 DBD1 (Homo sapiens, UniProt Q8TF20-2 29-461)
ZNF721 DBD1, sequence (Q8TF20 17-449): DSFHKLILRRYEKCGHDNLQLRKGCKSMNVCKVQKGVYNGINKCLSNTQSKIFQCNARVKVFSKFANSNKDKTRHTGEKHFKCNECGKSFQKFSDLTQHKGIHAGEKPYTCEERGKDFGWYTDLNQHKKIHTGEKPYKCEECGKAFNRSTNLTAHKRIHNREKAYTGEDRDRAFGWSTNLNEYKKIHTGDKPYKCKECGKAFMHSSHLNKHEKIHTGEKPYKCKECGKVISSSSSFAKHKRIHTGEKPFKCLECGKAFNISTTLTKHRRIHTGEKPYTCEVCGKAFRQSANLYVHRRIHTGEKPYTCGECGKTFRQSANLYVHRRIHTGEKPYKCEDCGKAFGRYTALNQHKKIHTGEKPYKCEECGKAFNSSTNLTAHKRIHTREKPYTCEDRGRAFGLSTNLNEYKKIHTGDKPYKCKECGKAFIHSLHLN
How it was run: as §1

[3] = molecular target: ZNF721 DBD2 (Homo sapiens, UniProt Q8TF20-2 395-923)
ZNF721 DBD2, sequence (Q8TF20 383-911): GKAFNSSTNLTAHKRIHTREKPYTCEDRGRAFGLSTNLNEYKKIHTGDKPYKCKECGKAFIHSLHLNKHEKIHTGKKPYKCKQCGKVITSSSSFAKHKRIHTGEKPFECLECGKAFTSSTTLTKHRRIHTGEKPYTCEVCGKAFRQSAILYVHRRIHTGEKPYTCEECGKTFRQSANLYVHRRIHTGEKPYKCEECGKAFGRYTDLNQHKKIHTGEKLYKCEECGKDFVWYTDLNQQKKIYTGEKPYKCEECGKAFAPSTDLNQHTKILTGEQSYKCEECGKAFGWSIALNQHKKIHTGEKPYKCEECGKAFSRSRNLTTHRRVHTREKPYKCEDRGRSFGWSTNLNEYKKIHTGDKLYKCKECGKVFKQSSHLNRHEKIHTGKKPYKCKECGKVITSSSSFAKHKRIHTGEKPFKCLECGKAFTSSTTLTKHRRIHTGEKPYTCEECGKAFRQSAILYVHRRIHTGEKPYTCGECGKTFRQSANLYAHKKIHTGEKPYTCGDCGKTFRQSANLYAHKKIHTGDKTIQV
How it was run: as §1

Sequence | binding signal [1] | binding signal [2] | binding signal [3]
CAAAACAGCA | 0.21 relative 10-mer count | 0.00119 relative 10-mer count | 0.205 relative 10-mer count
CGAAAAAAAA | 0.137 relative 10-mer count | 0.0159 relative 10-mer count | 0.0695 relative 10-mer count
CCACGCCCCA | 0.109 relative 10-mer count | 0.00422 relative 10-mer count | 0.0024 relative 10-mer count
CCACCCCATC | 0.11 relative 10-mer count | 0.00509 relative 10-mer count | 0.00791 relative 10-mer count
CTCCCCTCCC | 0.135 relative 10-mer count | 0.00693 relative 10-mer count | 0.00455 relative 10-mer count
CCCACCCCTC | 0.188 relative 10-mer count | 0.01 relative 10-mer count | 0.00527 relative 10-mer count
CATCCCCCCC | 0.123 relative 10-mer count | 0.00463 relative 10-mer count | 0.00635 relative 10-mer count
CCACCCCCGA | 0.104 relative 10-mer count | 0.00298 relative 10-mer count | 0.00264 relative 10-mer count
AAAAAGCTGC | 0.229 relative 10-mer count | 0.0954 relative 10-mer count | 0.00372 relative 10-mer count
GGGGTGGGAC | 0.111 relative 10-mer count | 0.00449 relative 10-mer count | 0.00108 relative 10-mer count
CACCCCCCGC | 0.132 relative 10-mer count | 0.00537 relative 10-mer count | 0.00635 relative 10-mer count
CCACCCAACC | 0.151 relative 10-mer count | 0.00674 relative 10-mer count | 0.00551 relative 10-mer count
CGCTTCTTTC | 0.12 relative 10-mer count | 0.081 relative 10-mer count | 0.0018 relative 10-mer count
ATGTGTATGA | 0.12 relative 10-mer count | 0.124 relative 10-mer count | 0.0018 relative 10-mer count
GCCCCACCGC | 0.104 relative 10-mer count | 0.00271 relative 10-mer count | 0.00407 relative 10-mer count
CCCCTCCCGC | 0.137 relative 10-mer count | 0.00665 relative 10-mer count | 0.00635 relative 10-mer count
CGCCCACCAC | 0.138 relative 10-mer count | 0.00569 relative 10-mer count | 0.00384 relative 10-mer count
CCCCACCATC | 0.111 relative 10-mer count | 0.00477 relative 10-mer count | 0.00563 relative 10-mer count
AAAAGCTATC | 0.233 relative 10-mer count | 0.129 relative 10-mer count | 0.00168 relative 10-mer count
CCACCCCTAC | 0.112 relative 10-mer count | 0.00449 relative 10-mer count | 0.0036 relative 10-mer count

Sequence | binding signal [1] | binding signal [2] | binding signal [3]
CTCCCACCAC | 0.11 relative 10-mer count | 0.00752 relative 10-mer count | 0.00599 relative 10-mer count
CCCCACCCAA | 0.134 relative 10-mer count | 0.00431 relative 10-mer count | 0.00491 relative 10-mer count
ACCCGCCCCA | 0.109 relative 10-mer count | 0.00307 relative 10-mer count | 0.0012 relative 10-mer count
CCCCCTCCCG | 0.114 relative 10-mer count | 0.00573 relative 10-mer count | 0.00336 relative 10-mer count
CCCCACGCCC | 0.235 relative 10-mer count | 0.00853 relative 10-mer count | 0.00395 relative 10-mer count
CCCACCACAC | 0.155 relative 10-mer count | 0.00583 relative 10-mer count | 0.00947 relative 10-mer count
CCCCCTGCCC | 0.154 relative 10-mer count | 0.00628 relative 10-mer count | 0.00192 relative 10-mer count
CCACACCCCC | 0.201 relative 10-mer count | 0.00738 relative 10-mer count | 0.00276 relative 10-mer count
CCCTCTCCCC | 0.11 relative 10-mer count | 0.00564 relative 10-mer count | 0.00228 relative 10-mer count
ACCCACCGCC | 0.114 relative 10-mer count | 0.00482 relative 10-mer count | 0.00455 relative 10-mer count
CCCCCCCGAC | 0.115 relative 10-mer count | 0.00408 relative 10-mer count | 0.00288 relative 10-mer count
CGCCACCCAC | 0.123 relative 10-mer count | 0.0056 relative 10-mer count | 0.00372 relative 10-mer count
AAGGGGTGGG | 0.102 relative 10-mer count | 0.00546 relative 10-mer count | 0.00395 relative 10-mer count
ACCCACCCCG | 0.133 relative 10-mer count | 0.00491 relative 10-mer count | 0.00264 relative 10-mer count
CCCGCCGCCC | 0.194 relative 10-mer count | 0.00532 relative 10-mer count | 0.00192 relative 10-mer count
AAAAAAGGTA | 0.109 relative 10-mer count | 0.00752 relative 10-mer count | 0.0674 relative 10-mer count
CCATCCCCCC | 0.155 relative 10-mer count | 0.00592 relative 10-mer count | 0.0036 relative 10-mer count
ACAAAAAAGC | 0.187 relative 10-mer count | 0.0198 relative 10-mer count | 0.0647 relative 10-mer count
CCCTCCGCCC | 0.192 relative 10-mer count | 0.00936 relative 10-mer count | 0.00491 relative 10-mer count
CCCACCTCCC | 0.339 relative 10-mer count | 0.017 relative 10-mer count | 0.00551 relative 10-mer count

Sequence | binding signal [1] | binding signal [2] | binding signal [3]
AAGAAAAAAG | 0.166 relative 10-mer count | 0.0407 relative 10-mer count | 0.0319 relative 10-mer count
CCCCCCCTCC | 0.208 relative 10-mer count | 0.00982 relative 10-mer count | 0.00336 relative 10-mer count
AGGGGGCGGG | 0.128 relative 10-mer count | 0.00463 relative 10-mer count | 0.0012 relative 10-mer count
CCACACCACC | 0.135 relative 10-mer count | 0.0055 relative 10-mer count | 0.00623 relative 10-mer count
CACCACCCCC | 0.276 relative 10-mer count | 0.0117 relative 10-mer count | 0.0024 relative 10-mer count
CCCACCCTCC | 0.252 relative 10-mer count | 0.0121 relative 10-mer count | 0.0115 relative 10-mer count
CACAAAAAAA | 0.181 relative 10-mer count | 0.0107 relative 10-mer count | 0.0847 relative 10-mer count
CCACCCCACA | 0.163 relative 10-mer count | 0.00564 relative 10-mer count | 0.00791 relative 10-mer count
ACCCCCACCG | 0.102 relative 10-mer count | 0.00367 relative 10-mer count | 0.00336 relative 10-mer count
GGGAGGGGGA | 0.161 relative 10-mer count | 0.00752 relative 10-mer count | 0.00395 relative 10-mer count
AAGTGTATCC | 0.292 relative 10-mer count | 0.241 relative 10-mer count | 0.00503 relative 10-mer count
CCCGCCCCTC | 0.127 relative 10-mer count | 0.00633 relative 10-mer count | 0.00144 relative 10-mer count
CCACCCACAC | 0.152 relative 10-mer count | 0.00734 relative 10-mer count | 0.00635 relative 10-mer count
AGGGGGGGTG | 0.108 relative 10-mer count | 0.00422 relative 10-mer count | 0.00252 relative 10-mer count
CCCACCCCCG | 0.214 relative 10-mer count | 0.00771 relative 10-mer count | 0.00264 relative 10-mer count
GCCCCCGCCC | 0.146 relative 10-mer count | 0.00527 relative 10-mer count | 0.00132 relative 10-mer count
CCCACCCCCC | 0.427 relative 10-mer count | 0.0183 relative 10-mer count | 0.00384 relative 10-mer count
AACAAGCAGT | 0.128 relative 10-mer count | 0.017 relative 10-mer count | 0.0905 relative 10-mer count
AAAAAAGCGC | 0.115 relative 10-mer count | 0.0212 relative 10-mer count | 0.015 relative 10-mer count
CGTCCCCCCC | 0.126 relative 10-mer count | 0.00619 relative 10-mer count | 0.00108 relative 10-mer count
